Test results as given in PubChem BioAssay AID1851 (National Center for Advancing Translational Sciences (NCATS), 2009).
Values joined by “and” are separate entries in the source; they are usually repeats but may differ in a detail not shown here. Equal values may be shown once. Screen size: about 16,000 compounds; about 4,000 (25%) were called active. About 26% were inconclusive and are not listed. The call rests on the fitted dose curve; in most records, active means well fitted curve in the direction sought with a large enough effect; inconclusive means small, poorly fitted or top-dose-only effect, or effect the other way; inactive means no such curve, though single readings can be large or run the other way. Not all results are given here. Some compounds were tested as several samples or in several runs, with calls that do not always agree.

These compounds were tested against Cytochrome P450 2C9 (Homo sapiens) (UniProt P11712) (assay: Cytochrome panel assay with activity outcomes). Details: recombinant CYP, pro-luciferin dealkylation, luminescence, p450-cyp2c9; series mostly up to 57.1 µM; activity, negative = inhibition: at the top concentration.
Cytochrome P450 2C9 (Homo sapiens), sequence (P11712 whole entry, looked up): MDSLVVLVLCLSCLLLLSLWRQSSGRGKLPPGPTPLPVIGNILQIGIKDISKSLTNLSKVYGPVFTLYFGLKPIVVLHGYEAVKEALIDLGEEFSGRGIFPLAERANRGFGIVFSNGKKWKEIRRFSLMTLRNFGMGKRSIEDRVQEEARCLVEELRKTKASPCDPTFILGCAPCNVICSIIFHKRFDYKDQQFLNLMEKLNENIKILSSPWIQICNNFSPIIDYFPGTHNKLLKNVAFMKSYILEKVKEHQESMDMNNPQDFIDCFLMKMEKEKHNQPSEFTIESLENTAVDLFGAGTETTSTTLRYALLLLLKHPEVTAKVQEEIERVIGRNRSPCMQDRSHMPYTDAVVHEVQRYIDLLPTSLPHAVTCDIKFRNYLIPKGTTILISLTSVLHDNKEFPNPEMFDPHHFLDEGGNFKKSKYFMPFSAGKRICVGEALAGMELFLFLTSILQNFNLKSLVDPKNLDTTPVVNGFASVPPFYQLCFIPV
On the % scale 0 is the no-effect control and ±100 the full control effect.

activity, negative = inhibition, inactive:
CC(=O)Nc1nc(NC(C)=O)c2[nH]c(CO)nc2n1 15.3% [at 11.4 µM]
Cc1ccc(Cn2ccc(NC(=O)c3cc4nc(-c5ccco5)cc(C(F)(F)F)n4n3)n2)cc1 -18.3%
COc1ccccc1-c1cncnc1N1CCN(C)CC1 3.41% [at 2.29 µM]
COc1ccc2[nH]cc(CCNc3ncncc3-c3ccccc3CN(C)C)c2c1 4.66% [at 2.29 µM]
COc1ccc(NC(=O)N2CC3(CCN(C(=O)c4ccco4)CC3)C2)cc1 -17.3%
CC1(C)C2([N+](=O)[O-])CN3CC1([N+](=O)[O-])CN(C2)C31CCCC1 -7.73%
CN(C)c1ccc(NC(=O)c2cccc(N3C(=O)C4C5C=CC(C5)C4C3=O)c2)cc1 (stereo not given) -25.2%
Cn1cccc1C(=O)N1CCC2(CC1)CCN(c1ncccn1)CC2 5.06%
CCOCC(=O)Nc1c(C(=O)Nc2ccccc2OC)oc2ccccc12 -15.3%
Cn1cccc1C(=O)N1CCC2(CC1)CCN(c1cccc(-c3ccccc3)c1)CC2 9.6%
CC1CN(C2CCN(C(=O)c3cccc(Cl)c3)CC2)CC(C)O1 (stereo not given) -23.4%
CCCCn1cnc2c(c(CC#N)nn2-c2ccccc2)c1=N -11.5% [at 11.4 µM]
O=C(/C=C\c1ccccc1)c1ccccc1O -9.15% [at 11.4 µM]
O=C(O)C1C2C=CC3(CN(Cc4ccccn4)C(=O)C13)O2 (stereo not given) -6.93%
COc1ccc(CCNC[C@H](O)c2ccc(O)cc2)cc1OC 5.84%
Cc1ccc(CNC(=O)Cn2c(=O)oc3ccccc32)o1 -2.17%
C[n+]1cccc(CNC(=O)/C=N/O)c1 4.55%
Cc1ccc(SCC(=O)NNC(=O)C2CCCCC2)cc1 7.23%
Cn1c(-c2ccccc2)cnc1N 5.03%
O=C(c1cc(C(F)(F)F)cc(C(F)(F)F)c1)N1CCC2(CC1)CN(c1ccccc1)C2 -7.28%
CN(C)CCNS(=O)(=O)N(C)C 11.3% [at 11.4 µM]
CCOC(=O)CCN1C(=O)[C@H]2[C@H]3[C@H](O)[C@H](O)C/C(=N/OC[C@@H](O)COCc4ccco4)[C@H]3CC[C@@H]2C1=O 10.4% [at 11.4 µM]
O=c1cc(-c2ccccc2)oc2cc(O)c(O)c(O)c12 3.94%
COc1ccc(COC(=O)N/N=C2/C[C@@H](O)[C@@H](O)[C@@H]3[C@@H]4C(=O)N(C(C)(C)C)C(=O)[C@H]4CC[C@@H]23)cc1 -5.52% [at 11.4 µM]
CN(C)Cc1ccccc1-c1nccc(N(C)Cc2ccco2)n1 -2.53% [at 2.29 µM]
Clc1ccccc1-c1cc(NCc2cccnc2)ncn1 -1% [at 2.29 µM]
CC1(C)N=C(N)N=C(N)N1CCCCc1ccccc1 1.42% [at 11.4 µM]
CN(C)c1ccc(-c2nc(NC3CCNCC3)c3ccccc3n2)cc1 12.7% [at 2.29 µM]
CNc1cc(-c2ccccc2C(F)(F)F)ncn1 22.5% [at 2.29 µM]
CC(C)=CCNc1ncnc2nc[nH]c12 -9.02% [at 11.4 µM]
CCCCOC(=O)c1ccc(O)cc1 -30% [at 25.6 µM]
FC(F)(F)c1cc(CN2CCC3(CCNCC3)CC2)cc(C(F)(F)F)c1 9.64%
C[C@@H]1CCC[C@H](C)N1NC(=O)c1ccc(Cl)c(S(N)(=O)=O)c1 11.9% [at 25.6 µM]
Cc1cnc(CNc2ccnc(-c3ccccc3C)n2)cn1 11.5% [at 2.29 µM]
O=C(N/N=C/c1ccc(Cl)cc1Cl)Nc1ccccc1 -15.9%
COc1ccc(/C(O)=C2\C(=O)C(=O)N(c3cc(C)on3)C2c2ccc(OC)c(OC)c2)cc1OC (stereo not given) -2.14%
CC(C)(C)C1CCC(OCC(O)CN2CCN(c3ccccc3)CC2)CC1 (stereo not given) -17.4%
Cc1nc2ncnn2c(C)c1CCC(=O)NCc1ccco1 15.9%
COc1ccc(-n2c(-c3cnccn3)n[nH]c2=S)cc1 -11.4%
O=C1C2C3C=CC(C3)C2C(=O)N1/N=C/c1cn(Cc2ccc(F)cc2)c2ccccc12 (stereo not given) -27.4%
NC(=S)c1ccc[n+]([C@@H]2O[C@@H](COP(=O)([O-])OP(=O)(O)OC[C@@H]3O[C@@H](n4cnc5c(N)ncnc54)[C@@H](OP(=O)(O)O)[C@H]3O)[C@@H](O)[C@H]2O)c1 -19.2%
[O-][N+](CCO)(CCO)c1ncnc2nc[nH]c12 27.7% [at 11.4 µM]
O=c1c(-c2cc(F)cc(F)c2)nc2cnc(N3CCOCC3)nc2n1C[C@H]1CCCO1 13.6%
Cn1cccc1C(=O)N1CCC2(CCCN(Cc3ccc(C#N)cc3)C2)CC1 -29.6%
O=C(O)c1cc(=O)c2c(OCC(O)COc3cccc4oc(C(=O)O)cc(=O)c34)cccc2o1 10.9% [at 25.6 µM]
Cn1cc(-c2nc3cnc(Oc4ccccc4)nc3n(C)c2=O)c2ccccc21 9.76%
CC(C)C(=O)Cc1ccc2ccccc2n1 7.52% [at 11.4 µM]
Cn1c(=NC(=O)CCl)sc2ccccc21 7.79%
COCCNc1nc(-c2ccccc2C(F)(F)F)nc2ccccc12 -9.26% [at 2.29 µM]
CC1=CC(=O)CC(C)(C)[C@]1(O)/C=C\C(C)=C\C(=O)O 9.93% [at 11.4 µM]
COc1ccc(CNc2ncncc2-c2ccccc2C(F)(F)F)c(OC)c1 -25.4% [at 2.29 µM]
O=C(O)c1cc(N=Cc2ccccc2O)cc(C(=O)O)c1 7.44% [at 11.4 µM]
CCCCn1c(=N)n(CC(=O)c2ccco2)c2ccccc21 -8.19%
COc1ccc(C(=O)c2ccccc2)c(O)c1 -18.2% [at 25.6 µM]
NNS(=O)(=O)c1cc(C(=O)O)cc(C(=O)O)c1 -5.43% [at 11.4 µM]
CCOC(=O)n1ccn(C)c1=S 11.1% [at 25.6 µM]
Cc1sc2ccccc2[n+]1CCC(C)S(=O)(=O)[O-] (stereo not given) -33%
O=C(c1cnccn1)N1CCC2(CC1)CN(c1ccccn1)C2 3.85%

AC50, active:
CC(C)C1NC(=S)N(Cc2ccccc2)C1=O (stereo not given) 8.91 µM
C[C@@H](C(=O)O)[C@H]1C[C@]1(C)[C@H](NC(=O)OCc1ccccc1)c1ccccc1 15.8 µM
O=C(NCC1CCCO1)c1ccc2c(=O)n(Cc3ccco3)c(SCC(=O)N3CCCC3)nc2c1 (stereo not given) 2.24 µM
Cc1cccc(NC(=O)CSc2nc(-c3ccccc3)c(C#N)c(=O)[nH]2)c1C 0.355 µM
CCc1ccccc1N1C(=O)c2cccc3c(N4CCOCC4)c([N+](=O)[O-])cc(c23)C1=O 15.8 µM
COCCn1c(=O)c(-c2ccccc2)nc2cnc(Oc3ccc(OC)cc3)nc21 10 µM
CCOc1ccc2[nH]c(=O)c(CN(CCc3ccccc3)C(=O)N3CCCC3)cc2c1 7.94 µM
CCOc1cc(/C=N/n2cnnc2)c(Br)cc1O 10 µM
O=S(=O)(c1ccccc1)N1CCC2(CCCN(c3ccccn3)C2)CC1 1 µM
NCCCCNS(=O)(=O)c1ccc2c(Cl)cccc2c1 2 µM
CSc1nc(N)nc(-c2cccs2)c1C#N 7.08 µM
COc1ccc(Nc2ncc3c(n2)CC(c2ccc(C)cc2)CC3=O)cc1 (stereo not given) 5.01 µM
CCCC(=O)NC(Nc1ccccc1F)C(Cl)(Cl)Cl (stereo not given) 8.91 µM
CC(C)Nc1nc(Oc2ccc(Cl)cc2)cc(C(F)(F)F)n1 15.8 µM
COc1ccc(C(=O)C(OC(=O)CNC(=O)c2ccco2)c2ccccc2)cc1 (stereo not given) 20 µM
CC(C)CC(C(=O)NCC1CCCO1)N(C(=O)Cn1nnc(-c2ccc(F)cc2)n1)c1cccc(C(F)(F)F)c1 (stereo not given) 7.94 µM
Cc1cc(C)cc(N(C(=O)Cc2cccs2)C(C(=O)NC2CCCCC2)c2ccccn2)c1 (stereo not given) 17.8 µM
CCOC(=O)N1CCC(NC(=O)CSCc2cnn(-c3ccccc3)c2-n2cccc2)CC1 4.47 µM
CN1CCc2cc3c(cc2[C@@H]1[C@@H]1C(=O)Oc2c1ccc1c2OCO1)OCO3 12.6 µM
O/N=C/c1ccccc1OCc1ccc(Cl)cc1 4.47 µM
CCn1c(SCC(=O)Nc2nc3ccc(C)cc3s2)nc2c(c1=O)SC(C)C2 (stereo not given) 3.16 µM
C/C(=C\C(=O)c1ccc(Br)cc1)NCc1ccc2c(c1)OCO2 11.2 µM
Cc1ccc2nc(NC(=O)CSCC(=O)OCC(=O)c3ccc(Br)cc3)sc2c1 14.1 µM
CC1CCCC(C)N1C(=O)c1ccccc1Nc1ccc(SC(F)F)cc1 (stereo not given) 7.08 µM
CS(=O)(=O)Nc1ccc([N+](=O)[O-])cc1Oc1ccccc1 3.16 µM
C=CCNC(=O)c1csc(-c2ccccc2)n1 15.8 µM
Cc1ccc(/C(O)=C2/C(=O)C(=O)N(CCCn3ccnc3)C2c2ccccn2)cc1 (stereo not given) 4.47 µM
CCn1c(-c2ccccc2Cl)nn(CC(=O)Nc2ccc(OC)cc2)c1=S 2.24 µM
Cc1c(NC(=O)CSc2nnc3c4ccccc4n(CCc4ccccc4)c3n2)c(=O)n(-c2ccccc2)n1C 0.708 µM
C[C@@H](C(=O)Nc1ccc2ccccc2c1)[C@@H]1C[C@@]1(C)[C@@H](NC(=O)c1cnccn1)c1ccccc1 0.0631 µM
CCN=C1NN=C(c2ccc(C)cc2)CS1 6.31 µM

AC50, inactive:
C#CC[N+](CC)(CC)CC#Cc1cccc(Cl)c1
COc1ccccc1CN1CC2(CCN(C(=O)c3ccncc3)CC2)C1
COCCCNC(=O)C1C2C=CC3(CN(Cc4ccc(C)cc4)C(=O)C13)O2 (stereo not given)
O=C(O)[C@@H]1C[C@@H](C(=O)O)N1
CC1CCN(c2ccc(/C=N/n3nnnc3N)cc2[N+](=O)[O-])CC1

AC50, inactive and 2.51 µM (active):
Cc1scc2c1N(C(=O)CN1CCN(C)CC1)c1ccccc1NC2=O
